# Measured values as given in the antibiotic and cytotoxicity screens of Wong et al. (2023).
# Out of some 39,000 compounds screened, about 3,300 (8.5%) were called active. The full list was thinned out, with actives kept by preference.
# System: HepG2
# Assay: cytotoxicity call (relative viability < 0.9)
# Conditions: 10 µM
row,SMILES,cytotoxicity call
1,O=C(C[C@H]1CC[C@@H]2[C@H](COC[C@@H](O)CN2C(=O)Nc2cccc(Cl)c2)O1)NCc1ccccc1F,active
2,COc1cccc(NC(=O)N(C)C[C@@H]2Oc3cc(C#Cc4ccncc4)ccc3S(=O)(=O)N([C@@H](C)CO)C[C@H]2C)c1,active
3,COc1ccc(COC[C@@]23Oc4ccccc4[C@@H](NC(=O)N2C(=O)c2ccccc2)[C@H]3CO[Si](C)(C)C(C)(C)C)cc1,inactive
4,C[C@@H]1CN([C@@H](C)CO)C(=O)c2c(c3ccccc3n2C)-c2ccccc2CO[C@H]1CN(C)C(=O)Nc1cccc(C(F)(F)F)c1,active
5,C[n+]1ccc(CCCO)cc1,inactive
6,COc1ccc(S(=O)(=O)Nc2cccc3c2O[C@H](CN(C)C(=O)Nc2cccc4ccccc24)[C@H](C)CN([C@@H](C)CO)C3=O)cc1,inactive
7,C[C@@H]1CN([C@@H](C)CO)C(=O)c2cccc(NC(=O)c3ccc(-c4nccs4)cc3)c2O[C@@H]1CN(C)C(=O)Nc1ccc(C(F)(F)F)cc1,active
8,C[C@@H]1CN([C@H](C)CO)C(=O)c2c(c3ccccc3n2C)-c2ccccc2CO[C@H]1CN(C)Cc1cccc(F)c1,inactive
9,C[C@H](CO)N1C[C@H](C)[C@H](CN(C)Cc2ccc3c(c2)OCO3)Oc2ccc(NC(=O)C3CC3)cc2CC1=O,inactive
10,C[C@H]1CN([C@@H](C)CO)C(=O)Cc2cc(NC(=O)Nc3ccccc3)ccc2O[C@H]1CN(C)Cc1ccc(-c2ccccc2)cc1,inactive
11,CCCCN1CNC(=S)NC1,active
12,Cc1noc(C)c1S(=O)(=O)Nc1ccc2c(c1)C(=O)N([C@H](C)CO)C[C@H](C)[C@H](CN(C)C(=O)Nc1ccc(F)cc1)OCCCC[C@@H](C)O2,inactive
13,C[C@@H]1CN([C@@H](C)CO)S(=O)(=O)c2ccc(-c3cccc(C(=O)N(C)C)c3)cc2O[C@@H]1CN(C)C(=O)Cc1ccccn1,inactive
14,CN([C@@H](c1ccccc1)c1ccccn1)S(=O)(=O)c1cn(C)c(=O)n(C)c1=O,inactive
15,COc1ccc(CN(C)C[C@H]2OCCCC[C@H](C)Oc3ccc(NC(=O)Nc4ccc(OC)cc4)cc3C(=O)N([C@@H](C)CO)C[C@@H]2C)cc1,active
16,C[C@H]1CN([C@@H](C)CO)C(=O)c2cc(NC(=O)Nc3ccccc3)ccc2O[C@@H]1CN(C)Cc1ccc(Oc2ccccc2)cc1,active
17,CS(=O)(=O)N1CC[C@]2(COCc3cnc(N4CCOCC4)nc32)C1,inactive
18,COc1ccc2c3c([nH]c2c1)[C@@H](CO)N(Cc1ccc(cc1)Cl)C[C@]13CCN(CCc2ccccc2)CC1,active
19,C[C@H]1CCCCO[C@H](CN(C)C(=O)Nc2ccccc2)[C@@H](C)CN([C@@H](C)CO)C(=O)c2cc(NC(=O)C3CCCCC3)ccc2O1,inactive
20,CC(C)CC#Cc1ccc2c(c1)O[C@@H](CN(C)C(=O)c1ccncc1)[C@H](C)CN([C@@H](C)CO)S2(=O)=O,inactive
21,C[C@@H]1CCCCO[C@H](CN(C)Cc2ccccc2)[C@H](C)CN([C@H](C)CO)C(=O)c2cc(NC(=O)Nc3ccccc3)ccc2O1,inactive
22,COC(=O)c1c(C(=O)OC)c2n(c(=O)c1-c1ccccc1)[C@@H]1c3ccccc3O[C@@](COCc3ccc(OC)cc3)([C@@H]1COC(=O)c1ccccc1)N2C,inactive
23,C[C@@H]1CN([C@H](C)CO)C(=O)c2cccc(NC(=O)C3CCOCC3)c2O[C@H]1CN(C)Cc1ccc(C(=O)O)cc1,inactive

row,SMILES,cytotoxicity call
1,OCCC12CC3CC(CC(C3)C1)C2,inactive
2,C[C@H]1CN([C@@H](C)CO)C(=O)Cc2cc(NS(=O)(=O)c3ccc(F)cc3)ccc2O[C@H]1CN(C)Cc1ccc(-c2ccccc2)cc1,inactive
3,C[C@@H]1CCCCO[C@@H](CN(C)Cc2ccc3c(c2)OCO3)[C@H](C)CN([C@@H](C)CO)C(=O)c2cc(NC(=O)Nc3cccc4ccccc34)ccc2O1,inactive
4,O=C(C[C@H]1C[C@H]2c3cc(NS(=O)(=O)c4ccc(F)cc4)ccc3O[C@H]2[C@@H](CO)O1)NCCN1CCCCC1,inactive
5,C[C@@H]1CN([C@@H](C)CO)C(=O)c2cccc(NS(=O)(=O)c3ccc(F)cc3)c2O[C@@H]1CN(C)Cc1ccc(-c2ccccc2)cc1,active
6,C[C@H](CO)N1C[C@H](C)[C@H](CN(C)C(=O)Nc2cccc3ccccc23)Oc2ccc(NC(=O)C3CCCCC3)cc2CC1=O,active
7,C[C@@H]1CN([C@H](C)CO)C(=O)c2cc(C#CCc3ccccc3)cnc2O[C@H]1CN(C)C(=O)Cc1cccnc1,inactive
8,COc1ccc2[nH]cc(CCNC(C)=O)c2c1,inactive
9,C[C@@H]1CCCCO[C@@H](CN(C)S(=O)(=O)c2ccc(Cl)cc2)[C@@H](C)CN([C@@H](C)CO)C(=O)c2cc(NC(=O)Cc3ccccc3)ccc2O1,inactive
10,C[C@H](CO)N1C[C@H](C)[C@@H](CN(C)Cc2ccncc2)OCCCC[C@H](C)Oc2ccc(NC(=O)Nc3ccc(C(F)(F)F)cc3)cc2C1=O,inactive
11,C[C@@H]1CCCCO[C@@H](CN(C)C(=O)c2ccccc2)[C@@H](C)CN([C@H](C)CO)C(=O)c2cc(NC(=O)Nc3ccc(C(F)(F)F)cc3)ccc2O1,active
12,C[C@@H]1CN([C@@H](C)CO)C(=O)c2cccc(NC(=O)c3nc4ccccc4s3)c2O[C@H]1CN(C)C(=O)Nc1ccc(F)cc1,inactive
13,C[C@@H]1CN([C@H](C)CO)C(=O)c2cccc(NC(=O)c3cnccn3)c2O[C@@H]1CN(C)Cc1ccc2c(c1)OCO2,inactive
14,O=C(CN1CCOCC1)N[C@H]1CC[C@@H](CCNC(=O)C2CCCCC2)O[C@@H]1CO,inactive
15,C[C@@H]1CN([C@@H](C)CO)C(=O)c2c(c3ccccc3n2C)-c2ccccc2CO[C@@H]1CN(C)C(=O)[C@H](C)c1ccccc1,inactive
16,Cc1noc(C)c1NC(=O)N(C)C[C@@H]1Oc2c(NS(=O)(=O)c3cn(C)cn3)cccc2C(=O)N([C@H](C)CO)C[C@H]1C,inactive
17,C[C@H](CO)N1C[C@H](C)[C@H](CN(C)C(=O)c2ccncc2)Oc2cc(C#C[C@@H](C)O)ccc2S1(=O)=O,inactive
18,O=c1[nH]c(=O)n([C@@H]2C[C@@H](O)[C@@H](CO)O2)cc1F,inactive
19,O=C(Nc1cccc2cccnc12)[C@@H]1[C@H](c2cc(Cl)cc(Br)c2)CC(=O)N1C(=O)OCc1ccccc1,active
20,CC(C)CNc1nc(=O)cn[nH]1,active
21,C[C@H]1CN([C@@H](C)CO)C(=O)Cc2cc(NC(=O)Nc3ccc(C(F)(F)F)cc3)ccc2O[C@@H]1CN(C)C(=O)NC1CCCCC1,inactive
22,CC(C)N=c1cc2n(-c3ccc(Cl)cc3)c3ccccc3nc-2cc1Nc1ccc(Cl)cc1,active
23,C[C@@H]1CCCCO[C@H](CN(C)Cc2ccncc2)[C@@H](C)CN([C@@H](C)CO)C(=O)c2cc(NC(=O)Nc3ccc(F)cc3)ccc2O1,inactive

row,SMILES,cytotoxicity call
1,C[C@@H]1CN([C@@H](C)CO)C(=O)c2cccc(NC(=O)c3nc4ccccc4s3)c2O[C@@H]1CN(C)Cc1ccc(Oc2ccccc2)cc1,inactive
2,C[C@H]1CN([C@@H](C)CO)C(=O)c2cccc(NS(=O)(=O)c3ccc(F)cc3)c2O[C@@H]1CN(C)Cc1ccc(-c2ccccc2)cc1,inactive
3,COc1ccc(S(=O)(=O)N[C@@H]2C=C[C@@H](CC(=O)N3CCC(Cc4ccccc4)CC3)O[C@H]2CO)cc1,inactive
4,C[C@@H]1CCCCO[C@H](CN(C)C(=O)CCC(F)(F)F)[C@H](C)CN([C@H](C)CO)C(=O)c2cc(NS(=O)(=O)c3ccc(Cl)cc3)ccc2O1,inactive
5,C[C@@H]1CCCCO[C@@H](CN(C)S(=O)(=O)c2ccccc2)[C@H](C)CN([C@@H](C)CO)C(=O)c2cc(NC(=O)C3CCCCC3)ccc2O1,inactive
6,Cc1noc(C)c1NC(=O)Nc1ccc2c(c1)C(=O)N([C@H](C)CO)C[C@H](C)[C@H](CN(C)Cc1ccc(C(F)(F)F)cc1)O2,inactive
7,c1ccc(Nc2nc3c(ccc4ccccc43)s2)cc1,active
8,COc1cc2c(cc1OC)CN(C(=O)[C@H]1[C@@H]3C(=O)O[C@@H](c4ccccc4)[C@@H](c4ccccc4)N3[C@@H](c3ccccc3OCCO)[C@]13C(=O)Nc1ccc(C#CC4(O)CCCCCC4)cc13)CC2,inactive
9,C[C@@H]1CN([C@@H](C)CO)C(=O)c2cc(C#CC3(O)CCCC3)cnc2O[C@H]1CN(C)C(=O)CN(C)C,inactive
10,O=c1ncc(F)c[nH]1,inactive
11,COc1ccc(NC(=O)Nc2cccc3c2O[C@H](CN(C)Cc2ccc(Oc4ccccc4)cc2)[C@H](C)CN([C@H](C)CO)C3=O)cc1,inactive
12,COc1ccc(NC(=O)Nc2ccc3c(c2)CC(=O)N([C@@H](C)CO)C[C@@H](C)[C@@H](CN(C)Cc2ccc(Oc4ccccc4)cc2)O3)cc1,active
13,C[C@H](CO)N1C[C@H](C)[C@H](CN(C)S(=O)(=O)c2cn(C)cn2)Oc2c(NC(=O)C3CCCCC3)cccc2C1=O,inactive
14,C[C@@H]1CN([C@@H](C)CO)C(=O)c2cc(NC(=O)CCC(F)(F)F)ccc2O[C@@H](C)CCCCO[C@@H]1CN(C)CC1CCCCC1,inactive
15,COc1ccc2c3c(n(c2c1)C)[C@@H](CO)N(C[C@]13CCN(CC1)S(=O)(=O)c1cn(cn1)C)C(=O)Nc1ccc(cc1)F,inactive
16,COc1ccc(S(=O)(=O)N(C)C[C@H]2Oc3c(NC(=O)Nc4c(C)noc4C)cccc3C(=O)N([C@H](C)CO)C[C@@H]2C)cc1,inactive
17,C[C@@H]1CN([C@H](C)CO)C(=O)c2cccc(NC(=O)c3ccno3)c2O[C@H]1CN(C)S(=O)(=O)c1cccs1,inactive
18,CC(C)N1C[C@@H](C)[C@H](CN(C)Cc2ccc(Oc3ccccc3)cc2)Oc2c(C(=O)Nc3ccncc3)cccc2C1=O,inactive
19,CC(C)NC(=O)Nc1ccc2c(c1)C(=O)N([C@@H](C)CO)C[C@@H](C)[C@@H](CN(C)C(=O)Nc1cccc3ccccc13)OCCCC[C@@H](C)O2,inactive
20,C[C@H](CO)N1C[C@H](C)[C@@H](CN(C)C(=O)Nc2ccc3c(c2)OCO3)OCCCC[C@H](C)Oc2ccc(NC(=O)c3ccccc3)cc2C1=O,inactive
21,C[C@@H]1CN([C@@H](C)CO)C(=O)Cc2cc(NC(=O)Cc3ccccc3)ccc2O[C@H]1CN(C)Cc1ccc(Cl)c(Cl)c1,inactive
